ELG1 genotoxic: genotoxicity induction in ELG1-luciferase HEK293T cells; HEK293T ELG1-luciferase reporter, luminescence, 16 h; Potency, µM (doses to about 46 µM), without a hit: at the top dose activity change, positive = activation, most hits filed as activators; actives 1.3% (n = 330,000); also: % of control where 0% means no effect; nearly all actives have a fitted effect of over 60% in size
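Reporter readout depends on ELG1 protein level, which increases with genetic stress. After 16 hr compound exposure at 37 °C, luciferase activity was quantified using ONE-Glo.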
Rab9 promoter act: activators of Rab9 promoter; Huh7 Rab9 promoter-luciferase reporter, luminescence, 24 h; Potency, µM (doses to about 9.22 µM), for inactives: at the highest dose activation, negative = inhibition, hits mostly activators; actives 2.8% (n = 320,000); also: % of control where 0% means no effect; nearly all actives have a fitted effect of over 60% in size
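Huh7 cells stably carrying Rab9 promoter–luciferase reporter, plated 1500 cells/well, compound added after 2 h and incubated 24 h at 37 °C; luciferase luminescence then read after 10 min with detection reagent.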
ELG1 repair inh: ELG1-dependent DNA repair inhibition; HEK293T ELG1-luciferase reporter, luminescence, 16 h; DNA damage induced by 5-fluorouridine; Potency, µM (doses to about 46.1 µM), for inactives: at the top dose activity change, negative = inhibition, actives largely listed as inhibitors; actives 2.3% (n = 330,000); AID 504467; also: % is scaled to controls: 0 for no effect and ±100 for the full control effect; nearly all actives have a fitted effect of over 55% in size
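Quantitative HTS, concentration-response format. 2,000 cells/well co-treated with 5-fluorouridine and compound, 16 hr in 5% CO2 at 37 °C; ONE-Glo luminescence read after 30 min.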
FLuc counter: firefly luciferase modulation, counter-screen for miR-21 project; P08659; purified FLuc, Km substrates, luminescence inhibition; Potency, µM (doses to about 57.5 µM), inactives show at the highest dose activity change, negative = inhibition, hits mostly inhibitors; actives 6.9% (n = 360,000); AID 588342;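 also: plate controls were vehicle for no effect and reference inhibitor for full effect; nearly all actives have a fitted effect of over 55% in size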
Target sequence (P08659 whole entry, looked up): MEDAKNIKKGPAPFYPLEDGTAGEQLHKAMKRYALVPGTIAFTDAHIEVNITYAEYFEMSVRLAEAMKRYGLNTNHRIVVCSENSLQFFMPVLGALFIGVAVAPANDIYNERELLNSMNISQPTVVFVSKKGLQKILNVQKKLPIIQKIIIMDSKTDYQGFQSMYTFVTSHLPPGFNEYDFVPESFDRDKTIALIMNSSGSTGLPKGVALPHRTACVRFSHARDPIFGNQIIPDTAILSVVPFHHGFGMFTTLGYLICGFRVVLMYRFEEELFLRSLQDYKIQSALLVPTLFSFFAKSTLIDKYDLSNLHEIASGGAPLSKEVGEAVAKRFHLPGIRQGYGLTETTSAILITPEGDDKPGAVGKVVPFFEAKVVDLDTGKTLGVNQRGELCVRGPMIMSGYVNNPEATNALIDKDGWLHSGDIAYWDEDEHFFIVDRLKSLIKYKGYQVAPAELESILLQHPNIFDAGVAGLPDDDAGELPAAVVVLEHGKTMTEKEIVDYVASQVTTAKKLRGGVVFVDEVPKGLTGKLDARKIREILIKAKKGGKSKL
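Purified P. pyralis luciferase (10nM final) with 10uM D-luciferin and 10uM ATP (Km levels) in 50mM Tris acetate pH 7.5, 10mM Mg acetate, 0.01% Tween-20, 0.05% BSA; qHTS 6-point titration, ~60 µM downward; luminescence read.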
SMN2 splice enh: SMN2 splice variant enhancement | AID 1458 | Potency, µM (highest dose often 46.1 µM), inactives show top-dose activity change, positive = activation, hits mostly activators | HEK293 SMN2-luciferase splicing reporter, luminescence, 30-36 h | actives 2.8% (n = 210,000); also: % of control where 0% means no effect; nearly all actives have a fitted effect of over 55% in size
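HEK293 cells carry an SMN2 minigene-luciferase reporter in which exon 7 inclusion puts luciferase in frame. Cells were seeded at 2000 cells/well, attached for 10-12 hours, then exposed to compounds for 30-36 hours at 37C before ONE-Glo luminescence.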
NPC1 prom act: activators of NPC1 promoter | Huh7 NPC1 promoter luciferase reporter, 24 h | Potency, µM (titrated, usually from 9.22 µM), without a hit: top-dose activation, actives largely listed as activators | actives 2.4% (n = 320,000) | AID 485313; also: % of control where 0% means no effect; nearly all actives have a fitted effect of over 60% in size
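Luminescence read-out of NPC1 promoter-driven luciferase in stably transfected Huh7 cells; compounds delivered in DMSO and left 24 h at 37C, 5% CO2, qHTS titration format.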
* = called active by the depositor; ? = inconclusive; . = not tested or not shown; [ ] = another dose, or the depositor's remark. This is a sample that favours compounds with a hit; in the whole collection about 9.2% have one here. Calls follow the shape of the dose curve; as a rule, active = well fitted curve in the direction sought with a large enough effect; inconclusive = small, poorly fitted or top-dose-only effect, or another doubt; inactive = no such curve, though single readings can be large; an effect the other way counts as inactive or inconclusive. Potency is read from the fitted curve at half-maximal effect.

SMILES | ELG1 genotoxic | Rab9 promoter act | ELG1 repair inh | FLuc counter | SMN2 splice enh | NPC1 prom act
COc1ccc2cc(CCNC(=O)c3cc4ccccc4o3)c(=O)[nH]c2c1 | -5% | -1% | -8% | 6% | . | 2%
Cn1nc(C(=O)OCC(=O)c2ccc(Br)cc2)c2ccccc2c1=O | -1% | 1% | 4% | 0% | . | 1%
Cc1ccc(-c2cc(N)nc(-c3ccccc3)c2)cc1 | ? | 21% | ? | 13µM* | . | 24%
COc1ccc(-n2c(SCC(=O)O)nc3sc4c(c3c2=O)CCCC4)cc1 | 0% | -2% | 10% | 0% | . | 1%
Cc1ccc(Nc2nc(CSc3nnc(-c4ccncc4)n3C)cs2)cc1 | ? | 1.3µM* | ? | 0.6µM* | . | 3.2µM*
Cc1ccc(NC(=O)c2nc(S(=O)(=O)Cc3ccc(F)cc3)ncc2Cl)cc1C | . | . | . | -1% | . | .
NC(=O)c1sc(=S)n2c1[nH]c(=O)c1sccc12 | -5% | 2% | 5% | ? | 25% | 0%
O=C(CNC(=O)c1ccccn1)N/N=C/c1ccccc1 | 1% | -1% | 17% | ? | 7% | -2%
COC(=O)c1sc(NC(=O)CSc2nnnn2C)nc1C | 15µM* | 2µM* | ? | 17µM* | . | 2.2µM*
CCCc1cc(C(=O)Nc2ccc(C#N)cc2)no1 | 8% | 4% | ? | -19% | . | 2%
CCCCn1c(SCc2c(C)noc2C)nc2cc(S(N)(=O)=O)ccc21 | 18µM* | -6% | ? | 3% | ? | -5%
CC(C)C(=O)N/N=C/c1ccc(OCc2ccccc2)cc1 | 4% | 1% | 2% | -14% | -6% | 2%
Clc1cccc(/C=N/Nc2nnc(Cl)c3ccccc23)c1 | 9% | 21% | ? | ? | 12% | ?
CCOc1ccc(N(CC)C(=O)c2cc3c(s2)-c2ccc(Cl)cc2SC3)cc1 | . | . | . | 4% | ? | .
COC(=O)c1c(-c2ccc(Cl)cc2)noc1N1CCN(c2cccc(C(F)(F)F)c2)CC1 | . | . | . | -3% | . | .
CN1C(=O)/C(=C/c2ccc(OCc3ccc(F)cc3)cc2)NC1=S | 2% | -5% | -2% | -1% | . | -3%
CCc1c(C)sc(NC(=O)c2cccs2)c1C#N | ? | ? | ? | 7.6µM* | 11µM* | ?
CS(=O)(=O)Nc1cccc(-c2cnc3ccccc3n2)c1 | ? | 4.5µM* | ? | 19µM* | . | 3.2µM*
COc1ccccc1C=NNC(=O)c1ccccc1OCCOc1ccccc1 | -6% | . | ? | . | . | .
CCOC(=O)c1ccc(NC(=S)Nc2ccc(Cl)cn2)cc1 | 8% | ? | 1% | -2% | . | 25%
CN(C)c1nc(N)nc(CSc2nc3cc(Cl)ccc3o2)n1 | 7.3µM* | ? | ? | ? | 4% | ?
Cc1nn(C(C)C(=O)NCc2ccco2)c(=O)c2nn(-c3ccccc3)c(C)c12 (stereo not given) | 0%[9.26 µM] | -1% | -2% | 1% | . | -3%
O=c1cc(-c2ccc(Cl)cc2)oc(=O)[nH]1 | -1% | 0% | 0% | 17µM* | . | -3%
O=C(COc1ccc2ccc(=O)oc2c1)Nc1nccs1 | ? | 2.8µM* | ? | 15µM* | . | 2.2µM*
COc1ccc(-n2nc(C(=O)NCC(=O)N3CCOCC3)c3ccccc3c2=O)cc1Cl | 0% | 0% | -9% | 11µM* | . | -4%
SMILES | ELG1 genotoxic | Rab9 promoter act | ELG1 repair inh | FLuc counter | SMN2 splice enh | NPC1 prom act
CC1CC1c1ccc(/C=C(\C#N)C(=O)Nc2ccc(Cl)cc2)o1 (stereo not given) | ? | 3.5µM* | ? | 4.8µM* | 8.9µM* | 3.5µM*
CCc1cccc(CC)c1NC(=O)COC(=O)CCc1cc(OC)c(OC)c(OC)c1 | -2% | -8% | ? | -1% | -5% | 0%
O=C(NCc1ccco1)c1ccc(Cn2c(SCc3ccccc3F)nc3cccnc32)cc1 | . | . | . | 8.5µM* | . | .
CCCc1cc(C(=O)Nc2ccc(F)cc2F)no1 | 12µM* | ? | ? | 11µM* | -13% | 19%
COc1ccccc1C1OC2=C(Nc3ccc([N+](=O)[O-])cc3N2)C1=O (stereo not given) | -11% | -7% | 23µM* | -1% | . | 1%
Cn1c(Nc2ccccc2)nc2ccccc21 | 6% | 21% | ? | ? | . | 15%
O=C(NCCc1cccs1)c1cccs1 | ? | 2.8µM* | ? | 13µM* | ? | 2.8µM*
CCn1c(=S)sc2c(=O)n(CC(=O)Nc3cc(OC)ccc3OC)c(C)nc21 | -12% | 0% | ? | 2% | . | 1%
COc1cccc(NC(=O)CSc2ncnc3c2oc2ccccc23)c1 | 9% | -5% | -14% | -2% | -17% | -3%
COc1ccc(C(=O)NNC(=O)c2ccccn2)cc1 | 0.15µM* | 0.32µM* | ? | 0.085µM* | 2.5µM* | 0.32µM*
O=C(Nc1ccc(N2CCN(C(=O)c3ccco3)CC2)c(Cl)c1)c1cccnc1 | -12% | -6% | 6.5µM* | -2% | -9% | -7%
CCn1c(COc2ccc(OC)cc2)nc2ccccc21 | 17% | ? | ? | 13µM* | 1% | ?
CC(=O)c1c(C)oc2ccc(OCc3ccccc3)cc12 | 12% | 27% | ? | 17µM* | . | 26%
CC(C)(C)NC(=O)NC(=O)COc1ccc(Br)cc1Br | 2.1µM* | 0.63µM* | ? | 0.67µM* | 6.3µM* | 1.3µM*
Cc1ccc(C(=O)Nc2nnc(NC(=S)Nc3ccccc3)s2)cc1 | 7% | 26% | ? | 19µM* | . | 24%
c1ccc(-c2csc(Nc3ccccn3)n2)cc1 | 2.9µM* | 1.3µM* | ? | 1.3µM* | . | 2.2µM*
COc1ccc(S(=O)(=O)N2CCOCC2)cc1NC(=O)CSc1nnc(C2CC2)n1N | -1% | 3% | 6% | -2% | -1% | -7%
COc1ccc(/C=C(\C#N)C(=O)OCC(=O)Nc2c(C)cccc2C(C)C)cc1 | 0% | -9% | 8% | 11% | -28% | 1%
Cc1ccc(S(=O)(=O)N2CCC(NC(=O)c3cccnc3)CC2)cc1Cl | -7% | -3% | -11% | 3% | . | 2%
CSc1nc2ccc(NC(=O)NC(=O)c3c(F)cccc3F)cc2s1 | 6% | ? | 14% | -19% | . | ?
